Activity calls are given as the source filed them.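 How the source made its calls, unless noted: active means compounds whose cell count with miR-34 switched on is under 0.7 times the count with it off; inactive means the rest.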
Test: Cy5 fluorescence quenching or enhancement artefacts, artefact control for HCV NS3 helicase inhibitor project, biochemical, LOPAC1280 (AID 687037; call rule not given here)
Conditions: Cy5-DNA-NS3h complex fluorescence interference counterscreen

Compound | fluorescence ratio (interference)
C=CCn1c(=O)c2c(nc(-c3ccc(S(=O)(=O)O)cc3)n2C)n(C)c1=O | 1 (inactive)
N[C@H](CO)C(=O)O | 1 (inactive)
N#Cc1cc([N+](=O)[O-])c2sc(C(N)=O)[n+]([O-])c2c1 | 1 (inactive)

Test: sensitizers of A549 cells to miR-34 induction, primary screen, imaging, A549 dox-inducible miR-34, nuclei and caspase counts (AID 1347080); further: test concentration not given here
Conditions: A549 miR-34 inducible, Hoechst nuclei count, 48 h; active compounds read low; cell number ratio, induced over uninduced

Compound | fold change
CCCC(=O)NCCc1c2n(c3ccc(OC)cc13)CCCc1ccccc1-2 | 1.08 (inactive)
Cn1ccnc1 | 1.1 (inactive)
Nn1nnc2ccccc21 | 1.06 (inactive)
CCCn1c(=O)c2[nH]c(-c3ccc(S(=O)(=O)O)cc3)nc2n(CCC)c1=O | 0.978 (inactive)
C[C@H](O)C(=O)C1=Nc2c(nc(N)[nH]c2=O)NC1 | 0.965 (inactive)
NC1(C(=O)O)CCc2cc(C(=O)O)ccc21 (stereo unspecified) | 0.993 (inactive)
Nc1nc(Cl)nc2c1ncn2[C@@H]1O[C@H](CO)[C@H](O)C1O (stereo partly specified) | 1.07 (inactive)
N[C@H](C(=O)O)[C@H](O)C(=O)O | 0.956 (inactive)
C=C1C(=O)O[C@@H]2[C@H]3O[C@]3(C)CCC=C(C)CC[C@@H]12 | 1.05 (inactive)
C[C@@H]1C(=O)NC2=Nc3cccc(Cl)c3CN21 | 0.957 (inactive)
CCNC(=O)[C@H]1O[C@@H](n2cnc3c(N)nc(NCCc4ccc(CCC(=O)O)cc4)nc32)C(O)[C@H]1O (stereo partly specified) | 0.963 (inactive)
Cc1nc(N=Nc2ccc(S(=O)(=O)O)cc2S(=O)(=O)O)c(COP(=O)(O)O)c(C=O)c1O | 0.994 (inactive)
O=C(Nc1cccc(C(=O)Nc2ccc(S(=O)(=O)O)c3cc(S(=O)(=O)O)cc(S(=O)(=O)O)c23)c1)Nc1cccc(C(=O)Nc2ccc(S(=O)(=O)O)c3cc(S(=O)(=O)O)cc(S(=O)(=O)O)c23)c1 | 1.05 (inactive)
